According to PubChem BioAssay (Tox21):
Values joined by “and” are separate entries in the source; they are usually repeats but may differ in a detail not shown here. Equal entries are not always repeated. Results filed as inconclusive are left out. Entries that show only a call come without a potency. More than one record can exist for a structure, and the calls need not agree. Active and inactive are the calls of the source. Unless noted, the call rests on the fitted dose curve; in most records, active means well fitted curve in the direction sought with a large enough effect in the repeat runs; inconclusive means weak or mixed curves; inactive means no such curve, though single readings can be large; an effect the other way counts as inactive or inconclusive.

Experiments:
[1] = qHTS assay to identify small molecule agonists of the peroxisome proliferator-activated receptor delta (PPARd) signaling pathway - cell viability counter screen (AID 743211); further: nearly all actives have a fitted effect of over 55% in size
Method in brief: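 PPARd-bla HEK293H cells (UAS-beta-lactamase reporter) were treated with compounds for 17 h at 37 C. Viability was then read in the same wells by CellTiter-Glo luminescence after 30 min at room temperature.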

[2] = qHTS assay to identify small molecule antagonists of the peroxisome proliferator-activated receptor delta (PPARd) signaling pathway - cell viability counter screen (AID 743213); further: nearly all actives have a fitted effect of over 50% in size; further: potency means the concentration at half of the fitted maximal effect
Method in brief: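 Viability counter-screen, qHTS format: PPARd-bla HEK293H, L165041 300 nM final, 17 h compound exposure at 37 C, CellTiter-Glo luminescence after 30 min RT.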

[3] = biological target: Peroxisome proliferator-activated receptor delta (Homo sapiens) (UniProt Q03181); test: qHTS assay to identify small molecule antagonists of the peroxisome proliferator-activated receptor delta (PPARd) signaling pathway (AID 743215; active means well fitted inhibition curve with a large enough effect in the signal ratio in the repeat runs, not every such curve was filed as active; the % refers to the signal ratio;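 further: cells stimulated with agonist L165041 at 300 nM final during compound exposure; series mostly up to about 62 µM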)
Method in brief: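 Inhibition of L165041-driven (300 nM final) PPARd signaling is scored in HEK293H UAS-bla cells. Exposure lasts 17 h at 37 C; beta-lactamase activity is then read by FRET substrate fluorescence after 2 h at room temperature.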

[4] = qHTS assay to identify small molecule agonists of the farnesoid-X-receptor (FXR) signaling pathway - cell viability counter screen (AID 743218); further: nearly all actives have a fitted effect of over 45% in size
Method in brief: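 Cytotoxicity counter-screen run in parallel, same wells: FXR-UAS-bla HEK 293T cells dosed 16 h at 37 C, viability read by CellTiter-Glo luminescence after 30 min at room temperature.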

[5] = biological target: Vitamin D3 receptor (Homo sapiens) (UniProt P11473); test: qHTS assay to identify small molecule agonists of the vitamin D receptor (VDR) signaling pathway (AID 743222; calls by dose curve)
Method in brief: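 Quantitative HTS agonist-mode screen: compounds in DMSO were pin-transferred onto VDR-bla cells and incubated 16 h at 37C, 5% CO2. Reporter activity was detected with LiveBLAzer B/G FRET substrate after 2 h at room temperature.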

[6] = biological target: Vitamin D3 receptor (Homo sapiens) (UniProt P11473); test: qHTS assay to identify small molecule antagonists of the vitamin D receptor (VDR) signaling pathway (AID 743223; active means well fitted inhibition curve with a large enough effect in the signal ratio in the repeat runs, not every such curve was filed as active; the % refers to the signal ratio; further: potency means the concentration at half of the fitted maximal effect)
Method in brief: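 VDR-bla cells were plated, incubated 4 h at 37C, then given compound and 1alpha,25-dihydroxyvitamin D3 (3 nM final). After 16 h at 37C, LiveBLAzer B/G FRET substrate was added for 2 h at room temperature and fluorescence read.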

[7] = qHTS assay to identify small molecule agonists of the vitamin D receptor (VDR) signaling pathway - cell viability counter screen (AID 743224); further: series mostly up to about 63 µM; nearly all actives have a fitted effect of over 50% in size
Method in brief: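 Viability is measured in the same wells as the VDR-bla reporter assay: after 16 h compound treatment and 2 h substrate loading, CellTiter-Glo is added and luminescence read 30 min later.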

[8] = qHTS assay to identify small molecule agonists of the NFkB signaling pathway (AID 1159509; active means well fitted curve in the direction sought with a large enough effect in the signal ratio in the repeat runs, not every such curve was filed as active; the % refers to the signal ratio; further: series mostly up to about 61 µM)
Method in brief: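 NFkB-bla ME-180 cells carry a beta-lactamase reporter under an NF-kB response element. They were plated overnight, then exposed to compounds for 5 h at 37 C. Read-out is LiveBLAzer FRET after 1.5 hr at room temperature (405 nm excitation; 460/530 nm emission).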

[9] = qHTS assay to identify small molecule agonists of the NFkB signaling pathway - cell viability counter screen (AID 1159515; calls by dose curve; further: series mostly up to about 61 µM; nearly all actives have a fitted effect of over 55% in size)
Method in brief: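 Multiplexed viability readout: after the 5 hr compound exposure and 1.5 hr FRET substrate step, CellTiter-Glo reagent went into the same NFkB-bla ME-180 wells; ATP luminescence was measured after 30 min at room temperature.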

[10] = qHTS assay to identify small molecule agonists of the endoplasmic reticulum stress response signaling pathway (AID 1159516; active means well fitted activation curve with a large enough effect in the signal ratio in the repeat runs, not every such curve was filed as active; the % refers to the signal ratio)
Method in brief: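 Tox21 10K library screened in quantitative HTS format on ESRE-bla HeLa cells, a beta-lactamase reporter under ER stress response element control; 5 hr treatment, FRET read.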

[11] = qHTS assay to identify small molecule agonists of the endoplasmic reticulum stress response signaling pathway - cell viability counter screen (AID 1159517; calls by dose curve; further: series mostly up to about 61 µM; nearly all actives have a fitted effect of over 50% in size)
Method in brief: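 CellTiter-Glo was added to wells already read for beta-lactamase FRET, and luminescence was recorded 30 min later. Cells: ESRE-bla HeLa, 1,500 per well, compound exposure 5 hr at 37 C.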

[12] = qHTS assay to identify small molecule antagonists of the retinoid-related orphan receptor gamma (ROR-gamma) signaling pathway - cell viability counter screen (AID 1159520); further: nearly all actives have a fitted effect of over 50% in size
Method in brief: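 Tet-on ROR gamma CHO cells (1,000/well) were plated 4 hr, given compounds in DMSO for 2 hr at 37 C, then induced with 1 uM final doxycycline for 16 hr. Viability was read as ATP by CellTiter-Glo luminescence after 30 min.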

[13] = biological target: Nuclear receptor ROR-gamma (Homo sapiens) (UniProt P51449); test: qHTS assay to identify small molecule antagonists of the retinoid-related orphan receptor gamma (ROR-gamma) signaling pathway (AID 1159521; further: nearly all actives have a fitted effect of over 50% in size; further: potency means the concentration at half of the fitted maximal effect)
Method in brief: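 Tet-on RORγ CHO cells carrying a ROR response element–luciferase reporter were pretreated with compounds for 2 h, then induced with 1 uM (final) doxycycline hyclate for 16 h at 37 C. Antagonism was read as decreased ONE-Glo luminescence.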

[14] = qHTS assay to identify small molecule agonists of the AP-1 signaling pathway - cell viability counter screen (AID 1159525; calls by dose curve; further: nearly all actives have a fitted effect of over 55% in size)
Method in brief: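 ME-180 AP-1-bla, 2500 cells/well, Opti-MEM + 0.5% dialyzed FBS; overnight 37 °C; cpd 15-pt titration, 5 h 37 °C; CellTiter-Glo 30 min RT; luminescence read; normalised to TOAB and DMSO controls.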

[15] = qHTS assay to identify small molecule agonists of the AP-1 signaling pathway (AID 1159526; calls by dose curve)
[16] = biological target: Peroxisome proliferator-activated receptor delta (Homo sapiens) (UniProt Q03181); test: qHTS assay to identify small molecule agonists of the peroxisome proliferator-activated receptor delta (PPARd) signaling pathway (AID 743212; calls by dose curve)
Method in brief: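 A PPARd-bla HEK293H line with beta-lactamase under an Upstream Activator Sequence is treated with compounds at 37 C. Substrate loading for 2 h at room temperature precedes the fluorescence measurement.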

[17] = qHTS assay to identify small molecule antagonists of the farnesoid-X-receptor (FXR) signaling pathway - cell viability counter screen (AID 743221; active means well fitted cell-killing curve with a large enough effect in the repeat runs, not every such curve was filed as active; further: nearly all actives have a fitted effect of over 50% in size)
Method in brief: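 FXR-UAS-bla HEK 293T cells were treated with test compounds plus chenodeoxycholic acid (50 uM final) for 16 h at 37 C. Cell viability in the same wells was then read as CellTiter-Glo luminescence after 30 min at room temperature.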

[18] = qHTS assay to identify small molecule antagonists of the vitamin D receptor (VDR) signaling pathway - cell viability counter screen (AID 743225); further: nearly all actives have a fitted effect of over 50% in size
Method in brief: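 VDR-bla HEK 293T cells, 4 h pre-incubation at 37C, then compound plus 1-alpha,25-dihydroxyvitamin D3 (3 nM final) for 16 h. After the beta-lactamase FRET read, CellTiter-Glo was added to the same wells; luminescence after 30 min at room temperature.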

[19] = biological target: Bile acid receptor (Homo sapiens) (UniProt Q96RI1); test: qHTS assay to identify small molecule antagonists of the farnesoid-X-receptor (FXR) signaling pathway (AID 743217; active means well fitted inhibition curve with a large enough effect in the signal ratio in the repeat runs, not every such curve was filed as active; the % refers to the signal ratio)
Method in brief: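 Antagonist mode against 50 uM (final) chenodeoxycholic acid stimulation in FXR-bla HEK 293T cells, 16 h at 37 °C. Inhibition detected as reduced beta-lactamase activity via LiveBLAzer B/G FRET fluorescence after 2 h at room temperature.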

[20] = biological target: Bile acid receptor (Homo sapiens) (UniProt Q96RI1); test: qHTS assay to identify small molecule agonists of the farnesoid-X-receptor (FXR) signaling pathway (AID 743220; active means well fitted activation curve with a large enough effect in the signal ratio in the repeat runs, not every such curve was filed as active; the % refers to the signal ratio)
Method in brief: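 Beta-lactamase reporter under UAS control in GeneBLAzer FXR HEK 293T cells (5000/well) measured with LiveBLAzer FRET substrate after 2 h at room temperature. Compound exposure lasted 16 h at 37C.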

Chain of Peroxisome proliferator-activated receptor delta (Homo sapiens) (Q03181 whole entry, looked up): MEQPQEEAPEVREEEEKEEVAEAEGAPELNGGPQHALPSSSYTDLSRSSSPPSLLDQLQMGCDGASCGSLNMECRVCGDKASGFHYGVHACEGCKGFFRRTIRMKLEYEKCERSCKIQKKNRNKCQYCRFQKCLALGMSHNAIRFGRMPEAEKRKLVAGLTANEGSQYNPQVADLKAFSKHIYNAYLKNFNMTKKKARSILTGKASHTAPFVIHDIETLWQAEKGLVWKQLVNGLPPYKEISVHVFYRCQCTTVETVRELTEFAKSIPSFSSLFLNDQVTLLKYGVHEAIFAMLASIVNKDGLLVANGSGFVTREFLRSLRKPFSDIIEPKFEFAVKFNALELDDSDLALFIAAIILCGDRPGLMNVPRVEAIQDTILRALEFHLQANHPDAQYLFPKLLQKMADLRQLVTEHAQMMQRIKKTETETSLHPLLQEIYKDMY
Chain of Vitamin D3 receptor (Homo sapiens) (P11473 whole entry, looked up): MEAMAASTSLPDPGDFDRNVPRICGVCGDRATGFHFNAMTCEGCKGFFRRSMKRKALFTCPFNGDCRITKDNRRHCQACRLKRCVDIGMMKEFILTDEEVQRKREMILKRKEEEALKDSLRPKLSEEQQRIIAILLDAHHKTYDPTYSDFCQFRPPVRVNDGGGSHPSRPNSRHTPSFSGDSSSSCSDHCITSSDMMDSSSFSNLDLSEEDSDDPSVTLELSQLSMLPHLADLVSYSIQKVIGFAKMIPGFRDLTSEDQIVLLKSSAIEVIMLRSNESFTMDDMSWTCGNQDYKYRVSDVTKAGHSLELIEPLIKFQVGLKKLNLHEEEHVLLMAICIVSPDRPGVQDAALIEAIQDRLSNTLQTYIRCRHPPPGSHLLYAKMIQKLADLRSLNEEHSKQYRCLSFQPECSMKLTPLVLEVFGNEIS
Chain of Bile acid receptor (Homo sapiens) (Q96RI1 whole entry, looked up): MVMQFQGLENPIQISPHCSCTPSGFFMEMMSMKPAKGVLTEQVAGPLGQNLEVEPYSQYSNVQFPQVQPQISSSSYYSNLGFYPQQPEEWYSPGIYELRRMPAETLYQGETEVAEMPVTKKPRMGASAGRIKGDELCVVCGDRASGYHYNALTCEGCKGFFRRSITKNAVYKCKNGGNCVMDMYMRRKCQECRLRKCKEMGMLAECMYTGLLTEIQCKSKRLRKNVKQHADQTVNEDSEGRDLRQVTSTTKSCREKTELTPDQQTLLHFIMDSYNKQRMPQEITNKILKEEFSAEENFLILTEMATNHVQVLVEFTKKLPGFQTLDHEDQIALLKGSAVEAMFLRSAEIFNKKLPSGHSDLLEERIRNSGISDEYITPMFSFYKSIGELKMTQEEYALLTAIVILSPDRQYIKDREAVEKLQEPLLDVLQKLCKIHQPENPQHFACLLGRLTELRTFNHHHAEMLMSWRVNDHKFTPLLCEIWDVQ

Compound	Potency [1]	Potency [2]	outcome [3]	Potency [4]	Potency [5]	Potency [6]	Potency [7]	outcome [8]	outcome [9]	outcome [10]	Potency [11]	Potency [12]	Potency [13]	Potency [14]	Potency [15]	outcome [16]	Potency [17]	Potency [18]	outcome [19]	outcome [20]
CCOC(=O)/C=C\C(=O)OCC	inactive	inactive	inactive	inactive	inactive	inactive	inactive	inactive	inactive	inactive	inactive	inactive	inactive	inactive	inactive					
COCC(=O)O		inactive	inactive	inactive	inactive	inactive	inactive	inactive	inactive	inactive	inactive	inactive	inactive	inactive	inactive	inactive	inactive	inactive		
NC(=O)NNc1ccccc1	inactive	inactive		inactive	inactive	inactive	inactive	inactive	inactive	inactive	inactive	inactive	inactive	inactive	inactive					
CC(C)(C)C1CCC(O)CC1 (stereo not drawn)	inactive	inactive	inactive	inactive	inactive	inactive	inactive	inactive	inactive	inactive	inactive	inactive	inactive	inactive	inactive	inactive	inactive	inactive		
CN(C)c1ccc(C(=N)c2ccc(N(C)C)cc2)cc1		inactive		inactive	inactive	5.93 µM (active)		inactive		inactive	inactive			inactive	inactive		inactive	inactive		
CC(C)(N=C=O)c1cccc(C(C)(C)N=C=O)c1	inactive	inactive	inactive		inactive	inactive	inactive	inactive		inactive	inactive	inactive	inactive	inactive	inactive	inactive	inactive	inactive		
CCCCC(CC)COC(=O)CCCCCCCC(=O)OCC(CC)CCCC (stereo not drawn)	inactive	inactive	inactive	inactive			inactive	inactive		inactive	inactive	inactive		inactive	inactive	inactive	inactive	inactive	inactive	inactive
Oc1ccc2ccccc2c1		inactive and 3.89 µM (active)		inactive	inactive	inactive	inactive	inactive	inactive	inactive	inactive			inactive	inactive		inactive			
O=C1O[C@H](CO)[C@@H](O)[C@H](O)[C@H]1O		inactive	inactive	inactive	inactive	inactive	inactive	inactive	inactive	inactive	inactive	inactive		inactive	inactive			inactive	inactive	inactive
OC[C@@H](O)[C@H](O)[C@H](O)[C@@H](O)CO		inactive		inactive	inactive	inactive	inactive	inactive	inactive	inactive	inactive	inactive		inactive	inactive		inactive			
CC[Si](OC(C)=O)(OC(C)=O)OC(C)=O	inactive	inactive	inactive	inactive	inactive	inactive	inactive	inactive		inactive	inactive	inactive	inactive	inactive	inactive	inactive	inactive			
CCCCC(CC)COC(C)=O (stereo not drawn)	inactive	inactive	inactive	inactive	inactive	inactive	inactive	inactive		inactive	inactive	inactive	inactive	inactive	inactive	inactive	inactive	inactive		
CC1Cc2ccccc2N1NC(=O)c1ccc(Cl)c(S(N)(=O)=O)c1 (stereo not drawn)		inactive		inactive			inactive	inactive		inactive	inactive	inactive		inactive	inactive		inactive	inactive		
CC(=O)Nc1ccc(C(=O)O)cc1		inactive		inactive			inactive	inactive		inactive	inactive	inactive	inactive	inactive	inactive					
CC1COc2ccccc2N1C(=O)C(Cl)Cl (stereo not drawn)	inactive	inactive	inactive	inactive	inactive		inactive	inactive	inactive		inactive	inactive	61 µM (active) and 48.5 µM (active)	inactive	inactive		inactive	inactive		
CCCCCCCCC		inactive	inactive	inactive	inactive	inactive	inactive	inactive		inactive	inactive	inactive	inactive	inactive	inactive	inactive	inactive	inactive		
C=C(C#N)C(=O)OCC	inactive	inactive		inactive			inactive	inactive		inactive	inactive	inactive		inactive	inactive	inactive		inactive		
CC(C)(C)C(=O)C1C(=O)c2ccccc2C1=O	inactive	inactive	inactive	inactive	inactive	inactive	inactive	inactive		inactive	inactive		17.1 µM (active) and 30.6 µM (active)	inactive	inactive	inactive		inactive		inactive
O=C(c1cc(O)c(O)c(O)c1)c1ccc(O)c(O)c1O		inactive	inactive	inactive	inactive	inactive	inactive	inactive		inactive	inactive	inactive	21.7 µM (active) and inactive	inactive	inactive		inactive	inactive	inactive	inactive
